Screening results (PubChem BioAssay)
This is a sample that favours compounds with a hit; in the whole collection about 10% have one here.
Six1-Eya2 blk – Six1/Eya2 interaction inhibition | AlphaScreen GST-Six1/His-Eya2 binding, biochemical; hits give low values | activity change, % (no concentration beside the values) | 360,000 tested, 0.56% active | Q15475+O00167; in the data active means activity change below about -65%; inconclusive means mostly about -30% to -63%; further: on the % scale 0 is the no-effect control and ±100 the full control effect
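AlphaScreen luminescence read after one hour at 37 °C in darkness. Pin-transferred compounds met GST-Six1 and His-Eya2 protein (5X stock 250 nM/500 nM) plus glutathione donor and Ni-chelate acceptor beads (5X, 50 ug/mL).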
JMJD2A Tudor – inhibitors of human JMJD2A Tudor domain; Potency, µM (titrated, usually from 114 µM), inactives show at the top dose activity change, negative = inhibition, most hits filed as inhibitors; O75164; AID 504339; AlphaScreen JMJD2A-Tudor / H3K4me3 peptide binding; 390,000 tested, 4.4% active; further: potency means the concentration at half of the fitted maximal effect; on the % scale 0 is the no-effect control and ±100 the full control effect; nearly all actives have a fitted effect of over 50% in size
Target sequence (O75164 whole entry, looked up, the tested form may be a part): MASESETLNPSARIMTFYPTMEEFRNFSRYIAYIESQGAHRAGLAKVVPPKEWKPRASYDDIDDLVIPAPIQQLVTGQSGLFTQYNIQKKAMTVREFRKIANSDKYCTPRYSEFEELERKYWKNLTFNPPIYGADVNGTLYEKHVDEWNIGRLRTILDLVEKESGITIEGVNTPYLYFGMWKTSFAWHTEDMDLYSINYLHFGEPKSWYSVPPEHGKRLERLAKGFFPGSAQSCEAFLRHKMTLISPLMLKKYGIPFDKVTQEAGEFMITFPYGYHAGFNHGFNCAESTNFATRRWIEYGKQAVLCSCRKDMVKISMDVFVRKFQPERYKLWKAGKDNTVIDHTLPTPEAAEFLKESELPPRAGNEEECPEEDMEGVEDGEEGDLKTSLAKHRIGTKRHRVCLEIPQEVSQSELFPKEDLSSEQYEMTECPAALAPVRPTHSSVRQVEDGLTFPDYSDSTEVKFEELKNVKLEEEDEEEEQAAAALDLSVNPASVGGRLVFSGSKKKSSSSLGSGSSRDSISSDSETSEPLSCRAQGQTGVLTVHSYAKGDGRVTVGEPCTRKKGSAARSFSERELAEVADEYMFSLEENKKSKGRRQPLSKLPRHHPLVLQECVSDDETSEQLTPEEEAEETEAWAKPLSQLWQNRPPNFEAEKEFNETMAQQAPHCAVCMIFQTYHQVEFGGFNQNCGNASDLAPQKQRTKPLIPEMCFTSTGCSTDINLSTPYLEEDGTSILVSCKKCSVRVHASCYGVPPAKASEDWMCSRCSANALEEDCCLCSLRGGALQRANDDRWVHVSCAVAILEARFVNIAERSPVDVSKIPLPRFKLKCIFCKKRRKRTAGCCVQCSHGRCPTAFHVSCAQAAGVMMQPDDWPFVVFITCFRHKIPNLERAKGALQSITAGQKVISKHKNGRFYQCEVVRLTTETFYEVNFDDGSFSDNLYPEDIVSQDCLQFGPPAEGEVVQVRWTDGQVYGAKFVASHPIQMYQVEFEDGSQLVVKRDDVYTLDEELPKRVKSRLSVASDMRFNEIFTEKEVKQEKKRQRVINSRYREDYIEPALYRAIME
HP1b binding inh – HP1-beta chromodomain-methylated histone interaction inhibition. Potency, µM (highest dose often 114 µM), without a hit: at the highest dose activity change, negative = inhibition, usual class: inhibitors. AID 540317. P83916. AlphaScreen HP1-beta / biotin-H3K9me3 peptide binding. 390,000 tested, 0.56% active; further: potency means the concentration at half of the fitted maximal effect; nearly all actives have a fitted effect of over 70% in size
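AlphaScreen: HP1-beta (50 nM) preformed 30 min with biotin-H3(1-18)K9me3 peptide (50 nM) in PBS pH 7.4, 0.01% Tween-20. Compound added for 30 min at RT, then streptavidin donor/nickel chelate acceptor beads (10 ug/mL) for 30 min.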
BAZ2B block – inhibitors of human BAZ2B bromodomain. AID 504333. Potency, µM (series often up to 114 µM), for inactives: top-dose activity change, negative = inhibition, usual class: inhibitors. AlphaScreen BAZ2B-H3K14Ac peptide displacement. 360,000 tested, 4.4% active; further: potency means the concentration at half of the fitted maximal effect; on the % scale 0 is the no-effect control and ±100 the full control effect; nearly all actives have a fitted effect of over 60% in size
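Protein-peptide AlphaScreen: BAZ2B 50 nM, b-H3K14Ac 50 nM, 1x PBS pH 7.4 + 0.01% Tween-20. Preincubation 30 min RT; cpd 30 min RT (top 110 uM); beads 20 min RT, light-protected.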
CtBP-E1A blk – inhibitors of CtBP/E1A interaction; AlphaScreen GST-E1A/His-CtBP binding, 1536-well; hits give low values; AID 651724; 340,000 tested, 0.49% active; activity change, % (concentration not given with the values); in the data active means activity change below about -65%; inconclusive means mostly about -30% to -63%; further: on the % scale 0 is the no-effect control and ±100 the full control effect
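Protein mix (5X: 125 nM each GST-E1A, His-CtBP) was incubated with pinned compound 2 h at 37 deg C in dark, in 50 mM Tris pH 8.0 buffer with 300 mM NaCl. Glutathione donor and nickel acceptor beads followed; AlphaScreen signal read after 1 h.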
G9a block – blocks human histone lysine methyltransferase G9a; 350,000 tested, 8.8% active; Potency, µM (doses to about 102 µM), for inactives: at the top dose activity, negative = inhibition, most hits filed as inhibitors; Q96KQ7; G9a H3K9 monomethylation, AlphaScreen, 2 h; further: potency means the concentration at half of the fitted maximal effect; on the % scale 0 is the no-effect control and ±100 the full control effect; nearly all actives have a fitted effect of over 75% in size
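Readings reflect AlphaScreen signal from monomethyl-H3K9 antibody detection. HMT at 20 nM; substrate b-H3K9 500 nM; cofactor SAM 20 uM; 2 h RT reaction; compounds tested as titrations in qHTS with 15 min preincubation.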
* hit, by the source's call; ? = inconclusive; / = no result given; ! = a repeat was not active; [ ] = remark or other dose. Unless noted, the call rests on the fitted dose curve; in most records, active means well fitted inhibition curve with a large enough effect; inconclusive means small, poorly fitted or top-dose-only effect; inactive means no such curve, though single readings can be large or run the other way.

SMILES	Six1-Eya2 blk	JMJD2A Tudor	HP1b binding inh	BAZ2B block	CtBP-E1A blk	G9a block
CCc1cccc(OCC(=O)Nc2ccc(S(=O)(=O)N3CCCC3)cc2)c1	-2.5	-5.3%	37.9%	0.2%	-4.4	40.2%
CCOC(=O)CN1NC2(CCCCCCC2)NC1=S	9.7	28.2µM*	40.6%	-20.7%	13.4	2.24µM*
Cc1cccc(C)c1-n1c(C)cc(/C=N/NC(=O)CSc2ncccn2)c1C	-21.8	50.1µM*	?	44.7µM*	-0.2	16.8%[59 µM]
COc1ccc(-c2ccc(-c3nc4c(c(=O)[nH]c(=O)n4Cc4ccccc4)n3C)o2)c([N+](=O)[O-])c1	-18.2	-16.8%	1.5%	?	1.5	?
COc1ccccc1CN1CCN(Cc2nc(-c3ccc(C)cc3)oc2C)CC1	-12.4	?	16.6%	-33.1%	-20.0	20.7%
COc1ccc(N2CCN(C(=O)c3oc4ccccc4c3C)CC2)cc1	-23.7	39.8µM*	?	/	0.0	35.5µM*
CN(C)c1ccc(NC(=O)CN2CCc3ccccc3C2)cc1	-23.8	50.1µM*	?	39.8µM*	-26.2	12.6µM*
CC(=O)Nc1cccc(C(=O)OCC(=O)Nc2c(C)nn(-c3ccccc3)c2C)c1	3.1	-16.7%	15.5%	11.7%	9.4	39.8µM*
Cc1nn2cc(-c3ccccc3)nc2[nH]c1=O	-5.1	9.4%	16.5%	0.7%	0.9	-36.2%
S=c1nc[nH]c2c1ncn2-c1ccccc1	-2.9	0.631µM*	14.7%[57 µM]	/	0.2	/
Cc1ccccc1CSc1nc2c([nH]c3ccccc32)c(=O)n1-c1ccccc1	/	-16.8%	7.4%[57 µM]	?	/	10.8%[59 µM]
COC(C(=O)Nc1ccc(Cl)cc1C)c1ccccc1 (stereo not drawn)	3.6	-14.5%[57.1 µM]	29.2%	-8.6%	1.7	8.91µM*
COc1cc(C)c(CN2CCC(Oc3ccc(C(=O)N4CCCC4)cc3)CC2)cc1C	1.3	-8.5%	22.0%	-10.5%	-2.8	21.3%
O=C(CSc1n[nH]c(=O)[nH]c1=O)c1cccc([N+](=O)[O-])c1	-6.2	-28.1%	50.4%	?	/	31.6µM*
O=C(N/N=C/c1ccc([N+](=O)[O-])o1)c1cc(-c2ccc(-c3ccccc3)cc2)nc2ccccc12	-28.2	-34.3%	12.2%	-1.0%	-26.8	-0.7%
CC(=O)c1cccc(NC(=O)N2CCC(c3ccc(C)cc3)C2)c1 (stereo not drawn)	7.6	-20.0%	34.7%	3.0%	-0.3	?
Cc1cc(C)nc(SCC(=O)NN=C2CCCC2)n1	-17.1	17.8µM*	?	-18.9%	/	11.7%[59 µM]
N#CN1CCC(NC(=O)c2ccc(C(F)(F)F)cc2)CC1	/	-12.3%	/	/	/	/
O=C(CCc1n[nH]c(=O)[nH]c1=O)Nc1cccc([N+](=O)[O-])c1	2.8	?	23.7%	/	-3.4	50.1µM*
COc1cccc(-c2nc(SCC(=O)NCC3CCCO3)c(-c3ccc(Cl)cc3)[nH]2)c1 (stereo not drawn)	/	-16.4%	-0.2%	-9.4%	/	-28.0%[59 µM]
CCN(Cc1nc(-c2ccc(OC)cc2)oc1C)S(=O)(=O)c1ccc(Cl)cc1	/	32.1%	?	?	/	12.6µM*
Cc1ccc(-c2cc(C(=O)N/N=C/c3ccc([N+](=O)[O-])o3)c3ccccc3n2)o1	?	-34.8%	10.1%	-37.4%	-24.1	44.7µM*
COc1ccc(NS(=O)(=O)c2cc(NC(=O)C3CC3)ccc2N2CCCCC2)cc1	-5.5	-29.1%	16.3%	/	-12.7	-9.6%
O=c1cccccc1NCc1ccccc1	0.8	4.2%	31.0%	11.6%	-0.9	10µM*
O=C(c1cnn2c1NC(c1ccco1)CC2C(F)(F)F)N1CCN(c2cccc(Cl)c2)CC1 (stereo not drawn)	-25.3	-22.8%	20.1%	?	-22.2	10µM*
SMILES	Six1-Eya2 blk	JMJD2A Tudor	HP1b binding inh	BAZ2B block	CtBP-E1A blk	G9a block
O=C(Nc1c2c(nn1-c1ccc(F)cc1)CS(=O)C2)c1ccc2c(c1)OCO2 (stereo not drawn)	4.8	89.1µM*	2.2%	-3.1%	4.3	/
Cc1ccc(NC(=O)c2cc(C)on2)cc1	5.2	3.2%	15.0%	-0.7%	1.9	?
COc1ccc(N2CCN(C(=O)Cc3ccc(C)cc3)CC2)cc1	-7.2	-29.7%	4.0%	-32.6%	-3.1	70.8µM*
COc1cccc(/C=N/n2c(C3CCCCC3)n[nH]c2=S)c1	-8.3	31.6µM*	-8.3%	-33.9%	/	2.51µM*
O=C(NC1CCCCC1)N1CCN(Cc2nc3ccccc3c(=O)[nH]2)CC1	1.6	10µM*	25.4%	/	3.0	/
Cc1cc(C)c2nc(N(CCN(C)C)C(=O)c3ccc(S(=O)(=O)N(C)CC4CCCO4)cc3)sc2c1 (stereo not drawn)	-17.0	?	-15.3%	?	-12.8	79.4µM*
CC(C)[C@H](N)c1nnc2n1N=C(c1ccc(Cl)cc1)CS2	4.0	8.0%	43.1%	-9.6%	0.4	?
COc1ccc2[nH]c3c(c2c1)[C@@H]1CCN2C(=O)CCC[C@H](C3)[C@H]12	0.6	-22.2%	11.4%	?	0.9	31.6µM*
O=C(Nc1ccc2c(c1)OCCO2)C(c1ccccc1)n1c(=O)c(-c2ccco2)nc2ccccc21 (stereo not drawn)	-9.4	/	/	/	-3.1	/
Cc1c(P(=S)(c2ccccc2)c2ccccc2)[n+]2ccccc2n1CC(=O)c1ccccc1	/	-25.9%	/	/	/	/
N#C/C(=C\c1ccccc1[N+](=O)[O-])C(=O)NCc1ccccc1	2.5	-26.9%	13.8%	-23.4%	3.1	/
O=CN1CCN(C(=O)c2ccccc2F)CC1	1.3	-7.1%	11.2%	/	2.9	0.2%[59 µM]
O=C(CS(=O)(=O)Cc1ccccc1)NCc1ccccc1Cl	9.0	-13.5%	35.2%	-8.8%	-3.3	?
Cc1nc(NCCc2ccccc2)sc1C(=O)O	-13.8	-26.4%	-10.8%	-6.3%	6.3	-8.6%
CC(C)(C)OC(=O)N1CCC(c2cc(=O)n3[nH]cc(C(=O)Nc4ccc(F)c(Cl)c4)c3n2)CC1	6.1	-17.8%	8.7%[57 µM]	-1.9%	/	-41.7%
CCN(CC)CCOC(=O)C(c1ccccc1)c1ccccc1	-9.4	-5.8%	23.6%	?	-4.1	9.5%[59 µM]
CCN(Cc1ccccc1)C(=O)CSc1ccccc1C(=O)O	-11.8	-13.6%	16.5%	/	/	1.4%
CCCCCC(=O)N/N=C/c1cc(Br)c(O)c(OC)c1	-0.4	-7.1%	11.3%	-31.9%	4.6	50.1µM*
COc1ccc(F)cc1C(=O)C1CCCN(C(=O)C2=C(C)OCCO2)C1 (stereo not drawn)	7.3	-5.4%	26.9%	3.5%	-7.3	5.3%
